Nine compounds from PubChem BioAssay can be followed below.

Test [1] concerns the target Regulator of G-protein signaling 16 (Homo sapiens) (UniProt O15492). In words: modulators of RGS–Galpha-o binding, primary screen, biochemical, multiplexed beads, flow cytometry, RGS4/7/8/16/19 (AID 1504).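 Also: fluorescently labeled Galpha-o bound to GDP with aluminium fluoride binding biotinylated RGS beads.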 The note with it: multiplexed bead flow cytometry, measured here: RGS16 interaction, at 10 µM.
Test [2] addresses Regulator of G-protein signaling 19 (Homo sapiens) (UniProt P49795). The description is as above. The note with it: multiplexed bead flow cytometry, measured here: RGS19 interaction, at 10 µM.
In test [3] the target is Regulator of G-protein signaling 4 (Homo sapiens) + Guanine nucleotide-binding protein G(o) subunit alpha (Homo sapiens) (UniProt P49798+P09471). The test is described as above. As to conditions: multiplexed bead flow cytometry, at 10 µM.
The target in test [4] is Regulator of G-protein signaling 7 (Homo sapiens) (UniProt P49802). The test is described as above. The note with it: multiplexed bead flow cytometry, measured here: RGS7 interaction, at 10 µM.
For test [5], the target named is Regulator of G-protein signaling 8 (Homo sapiens) (UniProt P57771). The description is as above. As to conditions: multiplexed bead flow cytometry, measured here: RGS8 interaction, at 10 µM.
Test [6] in a line: disruption of biotin probe capture by avidin, counter-screen for RGS protein interaction modulators, biochemical, flow cytometry, bead-based (AID 1783;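 active = inhibition above 50%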;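 as to inhibition: median green fluorescence of gated singlet beads compared with DMSO control wells; 0% = DMSO wells and 100% = complete loss of bead fluorescence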). The note with it: streptavidin beads, fluorescein-biotin binding; at 10 µM, stronger effect = higher value.
For test [7], the target named is Guanine nucleotide-binding protein G(o) subunit alpha (Homo sapiens) (UniProt P09471). In words: RGS8-Galphao binding modulators, confirmation, biochemical, multiplexed bead flow cytometry, single concentration (AID 1836; in the data active = binding response below about 72% or above about 130%; inactive = in between;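 also: Galphao activated as GDP AlF4 complex before binding bead RGS8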). The note with it: bead-based flow cytometry RGS8-Galphao binding, fluorescence; at 10 µM; actives lie on both sides.
Test [8] has the same target. Nature of the test: RGS7-Galphao binding modulators, confirmation, biochemical, multiplexed bead flow cytometry, single concentration (AID 1837; in the data active = response below about 75% or above about 130%; inactive = in between;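 also: fluorescent Galphao activated with GDP and aluminum fluoride binding bead-coupled RGS7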). As to conditions: bead-based flow cytometry RGS7-Galphao binding; at 10 µM; actives lie on both sides.
In test [9] the target is Regulator of G-protein signaling 16 (Homo sapiens) + Guanine nucleotide-binding protein G(o) subunit alpha (Homo sapiens) (UniProt O15492+P09471). In words: modulators of RGS16-Galphao protein binding, confirmation, biochemical, single concentration, multiplexed bead flow cytometry (AID 1838; in the data active = response below about 74% or above about 130%; inactive = in between;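 also: Galphao activated as the GDP aluminium fluoride complex binding bead-coupled RGS16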). The note with it: bead-based flow cytometry, at 10 µM, actives lie on both sides.

Test [10] has as its target Guanine nucleotide-binding protein G(o) subunit alpha (Homo sapiens) (UniProt P09471). In words: modulators of RGS4-Galphao protein binding, confirmation, biochemical, single concentration, multiplexed bead flow cytometry (AID 1840; in the data active = binding response below about 74% or above about 130%; inactive = in between). The note with it: at 10 µM, actives lie on both sides.
Test [11] deals with Guanine nucleotide-binding protein G(o) subunit alpha (Homo sapiens) + Regulator of G-protein signaling 19 (Homo sapiens) (UniProt P09471+P49795). Nature of the test: regulators of RGS19-Galphao binding, confirmation, biochemical, single point, multiplexed bead flow cytometry (AID 1841; in the data active = response below about 50% or above about 160%; inactive = in between;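 also: 100% = no compound control and 0% = blank background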). The note with it: bead-based flow cytometry RGS19-Galphao binding; at 10 µM; actives lie on both sides.

Test [12] has as its target Ras-related C3 botulinum toxin substrate 1 (Homo sapiens) (UniProt P63000). Nature of the test: wildtype Rac1 GTP binding inhibitors, dose response, biochemical, multiplex bead flow cytometry (AID 1340;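 active = dose curve with midpoint inside tested range, moderate steepness, plateau gap beyond fit error, low compound glow and bead-link interference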). As to conditions: GST-Rac1 beads, Bodipy-FL-GTP binding; at 100 µM (top of the series) unless noted.

The list shows a part of the results. Activity calls are given as the source filed them. Unless noted, no rule for the calls is given here.

Sequence of Guanine nucleotide-binding protein G(o) subunit alpha (Homo sapiens) + Regulator of G-protein signaling 19 (Homo sapiens) (P09471 whole entry, looked up): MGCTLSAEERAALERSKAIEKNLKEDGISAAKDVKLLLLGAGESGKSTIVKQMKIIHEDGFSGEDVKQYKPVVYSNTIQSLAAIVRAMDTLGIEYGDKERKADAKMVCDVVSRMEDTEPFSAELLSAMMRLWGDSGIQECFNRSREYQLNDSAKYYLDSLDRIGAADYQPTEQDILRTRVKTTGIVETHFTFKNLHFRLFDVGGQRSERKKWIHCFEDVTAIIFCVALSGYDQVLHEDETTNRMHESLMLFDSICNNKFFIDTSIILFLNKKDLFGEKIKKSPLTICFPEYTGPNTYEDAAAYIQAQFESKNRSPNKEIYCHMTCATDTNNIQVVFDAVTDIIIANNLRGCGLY
Sequence of Guanine nucleotide-binding protein G(o) subunit alpha (Homo sapiens) + Regulator of G-protein signaling 19 (Homo sapiens) (P49795 whole entry, looked up): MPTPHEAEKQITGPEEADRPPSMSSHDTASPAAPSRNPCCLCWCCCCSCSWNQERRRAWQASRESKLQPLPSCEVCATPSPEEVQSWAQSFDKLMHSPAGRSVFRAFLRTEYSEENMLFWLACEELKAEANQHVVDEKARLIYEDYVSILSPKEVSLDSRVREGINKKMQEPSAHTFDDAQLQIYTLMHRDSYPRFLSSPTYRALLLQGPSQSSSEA
Sequence of Regulator of G-protein signaling 4 (Homo sapiens) + Guanine nucleotide-binding protein G(o) subunit alpha (Homo sapiens) (P09471 whole entry, looked up): as the sequence (P09471 whole entry, looked up) above
Sequence of Regulator of G-protein signaling 4 (Homo sapiens) + Guanine nucleotide-binding protein G(o) subunit alpha (Homo sapiens) (P49798 whole entry, looked up): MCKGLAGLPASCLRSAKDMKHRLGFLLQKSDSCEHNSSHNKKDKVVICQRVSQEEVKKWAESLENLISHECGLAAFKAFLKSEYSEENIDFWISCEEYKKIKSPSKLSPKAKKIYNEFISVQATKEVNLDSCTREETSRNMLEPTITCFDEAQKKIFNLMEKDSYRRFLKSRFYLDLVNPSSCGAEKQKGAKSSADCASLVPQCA
Sequence of Guanine nucleotide-binding protein G(o) subunit alpha (Homo sapiens) (P09471 whole entry, looked up): as the sequence (P09471 whole entry, looked up) above
Sequence of Regulator of G-protein signaling 16 (Homo sapiens) + Guanine nucleotide-binding protein G(o) subunit alpha (Homo sapiens) (O15492 whole entry, looked up): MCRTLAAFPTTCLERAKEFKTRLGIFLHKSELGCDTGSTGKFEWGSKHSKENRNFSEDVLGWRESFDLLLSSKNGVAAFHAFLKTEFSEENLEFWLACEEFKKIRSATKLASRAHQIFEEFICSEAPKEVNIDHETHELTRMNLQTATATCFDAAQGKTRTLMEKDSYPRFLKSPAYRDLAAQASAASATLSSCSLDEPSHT
Sequence of Regulator of G-protein signaling 16 (Homo sapiens) + Guanine nucleotide-binding protein G(o) subunit alpha (Homo sapiens) (P09471 whole entry, looked up): as the sequence (P09471 whole entry, looked up) above

For the compound `CN(C)S(=O)(=O)Oc1ccccc1C(=O)Nc1ccccc1Cl`, the RGS16–Galpha-o binding response in [1] worked out at 100%. In addition, the RGS19–Galpha-o binding response in test [2] was 70.6%. Also, in test [3], the RGS4–Galpha-o binding response was 114% (active). Further, in test [4], the RGS7–Galpha-o binding response worked out at 223%. Moreover, in test [5], the RGS8–Galpha-o binding response stood at 97.6%. Moreover, in test [6], the inhibition is -0.2% (inactive). The binding response (% of control) was 97.3% (inactive) in [7] and 98.9% (inactive) in test [10]. Also, the values for the response (percent of control binding) in test [8] and in [11] were 101% (inactive) and 83.3% (inactive), respectively. In addition, the response (% of control binding) in test [9] is 100% (inactive).
In test [1], `CC(NC(=O)COC(=O)C1CCN(S(=O)(=O)c2ccccc2C(F)(F)F)CC1)c1ccccc1` (stereo not drawn) yielded an RGS16–Galpha-o binding response of 327%. Moreover, in test [2], the RGS19–Galpha-o binding response is -23.1%. The RGS4–Galpha-o binding response in test [3] is 118% (active). Moreover, in test [4], the RGS7–Galpha-o binding response came to 115%. The compound further came in with an RGS8–Galpha-o binding response in test [5] of 148%. Besides, in test [6], the inhibition was -0.6% (inactive). Also, the binding response (% of control) in test [7] was 98.3% (inactive); in test [10] it was 97.2% (inactive). In addition, the response (percent of control binding) was 96.9% (inactive) in [8] and 97.7% (inactive) in test [11]. The response (% of control binding) in [9] is 99.8% (inactive).
Take `O=[N+]([O-])C(=c1ccc2c(c1)N1C3=C(CCCC3)CC3CCCCC31N=2)[N+](=O)[O-]` (stereo not drawn): in test [1], the RGS16–Galpha-o binding response was 20.9%. In [2], the RGS19–Galpha-o binding response was 357%. Also, the RGS4–Galpha-o binding response in test [3] is 80.6% (active). In addition, the RGS7–Galpha-o binding response in [4] is -195%. Moreover, the RGS8–Galpha-o binding response in [5] is 43.8%.
In [1], `O=C(Nc1ccc(-n2ccnc2P(=O)(O)c2ccccc2)cc1)c1ccccc1Br` had an RGS16–Galpha-o binding response of 143%. Besides, the RGS19–Galpha-o binding response in [2] was 394%. Also, the RGS4–Galpha-o binding response in test [3] was 138% (active). Besides, the RGS7–Galpha-o binding response in test [4] is 152%. This compound also gave an RGS8–Galpha-o binding response in test [5] of 105%. The compound was called inactive in test [6]. Besides, the results for the binding response (% of control) in test [7] and in test [10] were 114% (inactive) and 129% [activator] (active), respectively. In addition, the response (percent of control binding) in test [8] is 135% [activator] (active); in [11], 139% (inactive). In addition, the response (% of control binding) in test [9] is 118% (inactive).
For `NC(=O)Cc1ccc2sc(-c3ccccc3)nc2c1`, in test [1], the RGS16–Galpha-o binding response was 23.6%. Further, the RGS19–Galpha-o binding response in [2] came out at 149%. The RGS4–Galpha-o binding response in test [3] was 94.3% (active). Moreover, the RGS7–Galpha-o binding response in [4] turned out to be 92.4%. In test [5], this compound gave an RGS8–Galpha-o binding response of 84%. The inhibition in [6] is -0.3% (inactive). The binding response (% of control) in [7] was 98.7% (inactive); in test [10] it was 55.9% (active). The figures for the response (percent of control binding) in test [8] and in [11] were 43.6% (active) and 78.6% (inactive), respectively. Moreover, in test [9], the response (% of control binding) is 80% (inactive).
The compound `COc1ccc(-n2c(SCC(=O)OC(C)C)nnc2-c2ccccn2)cc1` yielded an RGS16–Galpha-o binding response in test [1] of 242%. For the same compound, the RGS19–Galpha-o binding response in test [2] came out at 103%. The RGS4–Galpha-o binding response in [3] was 106% (active). Besides, the RGS7–Galpha-o binding response in test [4] is 101%. The same compound displayed an RGS8–Galpha-o binding response in test [5] of 134%. In [6], the inhibition was -1.2% (inactive). Also, the figures for the binding response (% of control) in [7] and in test [10] were 99.1% (inactive) and 97.2% (inactive), respectively. In addition, the figures for the response (percent of control binding) in test [8] and in [11] were 96.9% (inactive) and 60.1% (inactive), respectively. Further, the response (% of control binding) in test [9] was 93.3% (inactive).
For `Cc1cccc(N=Cc2[nH]c3ccc(Br)c(Cl)c3c2O)c1`, the GTP binding signal, raw median fluorescence (lower = inhibition) (MCF (arbitrary fluorescence units)) in test [12] was found to be 240.
Compound `Fc1cc(F)c2nc(Nc3nc4c(F)cccc4s3)sc2c1` showed an RGS16–Galpha-o binding response in test [1] of 192%. The RGS19–Galpha-o binding response in test [2] was -2.22%. Besides, the RGS4–Galpha-o binding response in [3] was 110% (active). The RGS7–Galpha-o binding response in [4] was 112%. In addition, the RGS8–Galpha-o binding response in test [5] turned out to be 122%. Also, the inhibition in [6] is 0% (inactive). In addition, the binding response (% of control) in [7] and in test [10] was 103% (inactive) each time. Besides, the response (percent of control binding) in test [8] is 103% (inactive); in test [11], 107% (inactive). Besides, the response (% of control binding) in test [9] is 103% (inactive).
Consider `O=C(Nc1ccccc1)c1cc2ccccc2[nH]1`, for which the RGS16–Galpha-o binding response in [1] came out at 13.8%. The RGS19–Galpha-o binding response in [2] is -785%. Moreover, the RGS4–Galpha-o binding response in test [3] was 90.3% (active). In [4], the RGS7–Galpha-o binding response turned out to be 89.9%. The same compound had an RGS8–Galpha-o binding response in [5] of 67.8%. Moreover, in [6], the inhibition was 0.6% (inactive). In addition, the values for the binding response (% of control) in test [7] and in test [10] were 105% (inactive) and 106% (inactive), respectively. The response (percent of control binding) is 103% (inactive) in [8] and 99.5% (inactive) in test [11]. In test [9], the response (% of control binding) was 106% (inactive).
